# Results filed as inconclusive are left out. Activity calls are given as the source filed them. Calls come from the whole dose curve; as a rule, active = well fitted inhibition curve with a large enough effect; inconclusive = small, poorly fitted or top-dose-only effect; inactive = no such curve, though single readings can be large or run the other way.
# Target: Retinaldehyde dehydrogenase 3 (Homo sapiens) (UniProt P47895)
# Experiment: qHTS for Inhibitors of the Aldehyde Dehydrogenase Family (ALDH1A3) Primary screen (AID 2061315);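 note: plate controls were DMSO vehicle for no effect and reference inhibitor for full effect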
# Conditions: ALDH inhibition qHTS; series mostly up to 56 µM; activity change, negative = inhibition: at the top concentration
row,SMILES,"activity change, negative = inhibition"
1,Cc1ccnc(NC(=S)N2CCN(c3ccc(F)cc3)CC2)c1,-24.9% (inactive)
2,CC(O)c1ccc(-c2ccc3ncnc(NCC4CCCO4)c3c2)o1 (stereo not given),-8.93% (inactive)
3,O=C(Nc1ccc(-c2nc3ccccc3[nH]2)cc1)c1ccc(-c2ccccc2)cc1,7.66% (inactive)
4,S=C(Nc1cc(Cl)ccn1)N1CCN(c2ccc(Cl)cc2Cl)CC1,-13.6% (inactive)
5,Cc1cc(C)nc(NC(=S)N2CCN(c3cc(C(F)(F)F)nc4ccc(C(F)(F)F)cc34)CC2)c1,-18.9% (inactive)
6,COc1ccccc1O[C@@H]1O[C@H](CO)[C@H](O)[C@H](O)[C@H]1O,-20.2% (inactive)
7,FC(F)(F)c1ccccc1-c1nc(NCc2ccc(-c3ccc4c(c3)OCCO4)cc2)c2ccccc2n1,-18.9% (inactive)
8,CS(=O)(=O)c1ccc(C(=O)OCC(=O)N2CCN(C3CCCCC3)CC2)cc1[N+](=O)[O-],6.18% (inactive)
9,Cc1c(P(=S)(c2ccccc2)c2ccccc2)c2ccccc2n1C/C=C/c1ccccc1,5.22% (inactive)
10,CS(=O)(=O)c1ccc(C(=O)OCC(=O)N2CCN(Cc3ccccc3)CC2)cc1[N+](=O)[O-],-7.01% (inactive)
11,CC(=O)c1ccc(-c2ccc3ncnc(NCc4ccc(C)o4)c3c2)o1,-8.73% (inactive)
12,Cc1ccc(CN(C)c2nc(-c3ccccc3C(F)(F)F)nc3ccccc23)cc1,-8.66% (inactive)
13,Cc1ccc2nc3sc(C(=O)Nc4ccc(F)cc4)cc3cc2c1,-5.8% (inactive)
14,Cc1ccc(OCCn2c(CCNC(=O)c3ccc(C(C)(C)C)cc3)nc3ccccc32)cc1,6.53% (inactive)
15,NC(=O)C1CCN(c2nc(-c3cccc4sc5ccccc5c34)cs2)CC1,34.8% (inactive)
16,O=C(Cc1ccc(Cl)c(Cl)c1)Nc1ccc(S(=O)(=O)Nc2cncnc2)cc1,23.9% (inactive)
17,CSC(Cc1ccc(Cl)cc1)C(=O)Nc1ccc(Cl)cc1C(=O)O (stereo not given),1.31% (inactive)
18,O=[S+]([O-])(Nc1ccc2ccccc2c1)c1ccc(NCc2ccc(Cl)cc2O)cc1,-2.49% (inactive)
19,O=C(O)c1ccc(O)c2ncc(-c3ccc(N4CCOCC4)cc3)cc12,-13% (inactive)
20,OCc1ccc(-c2ccc3ncnc(NCc4cccs4)c3c2)o1,4.65% (inactive)

row,SMILES,"activity change, negative = inhibition"
1,COc1cccc(-c2nc(SC)nc3sc(C(=O)NC(C)(C)C)c(N)c23)c1,5.28% (inactive)
2,N#Cc1c(-c2ccccc2C(F)(F)F)nc2ccccc2c1NCc1ccc(-c2ccnc(C(F)(F)F)c2)cc1,-0.0122% (inactive)
3,COc1cc(/C=C2/C(=O)Nc3ccccc32)cc(OC)c1O,6.41% (inactive)
4,CN(C)c1ccc(C(=O)OCC#CCSc2nnc(-c3cccc4ccccc34)o2)cc1,15.4% (inactive)
5,Cc1cc(C=CC#N)cc(C)c1Nc1nc(Nc2ccc3scnc3c2)c2[nH]cnc2n1,-3.98% (inactive)
6,Cc1ccnc(NC(=S)N2CCN(c3ccccc3C(F)(F)F)CC2)c1,-11.9% (inactive)
7,COc1ccccc1NS(=O)(=O)c1cc(NC(=O)c2ccccc2)ccc1N1CCCC1,4.02% (inactive)
8,Fc1ccc(-c2ccc(CNc3nc(-c4ccccc4C(F)(F)F)nc4ccccc34)cc2)cc1,-13.3% (inactive)
9,CCCCOc1ccc(S(=O)(=O)n2c(C)nc3ccccc32)cc1,-15% [at 28 µM] (inactive)
10,NC(=O)C1CCN(c2ncnc(-c3ccc4c(c3)OCCCO4)n2)CC1,-10.2% (inactive)
11,CC(=O)Nc1sc2c(c1-c1ccc(OC(F)(F)F)cc1)CCNC2,-15.3% (inactive)
12,O=c1c2ccccc2nc2sc(NCc3ccc([S+](=O)([O-])c4ccccc4)cc3)nn12,-0.662% (inactive)
13,N#Cc1c(-c2cccs2)no[n+]1[O-],-15.1% (inactive)
14,Cc1ccc(CNc2ncnc3ccc(-c4ccc5c(c4)OCO5)cc23)s1,2.82% (inactive)
15,CC(C)(C)OC(=O)N1CCN(c2ccc(OCc3ccc(-c4ccc(C#N)cc4)o3)cc2)CC1,-1.12% (inactive)
16,CCCC1CCN(C(=O)COC(=O)c2ccc(S(C)(=O)=O)c([N+](=O)[O-])c2)CC1,-5.97% (inactive)
17,NC(=O)C1CCN(c2nc(-c3ccc(Oc4ccccc4)cc3)cs2)CC1,1.49% (inactive)
18,CS(=O)(=O)Nc1cccc(-c2cc(F)c(S(=O)(=O)N3CCN(S(=O)(=O)c4ccc5c(c4)OCCO5)CC3)cc2F)c1,17.1% (inactive)
19,CNc1cccc(S(=O)(=O)N2CCCN(S(=O)(=O)c3ccc4c(c3)OCCO4)CC2)c1,-0.122% (inactive)
20,CN(C)c1ccc2c(=O)n3nc(Nc4ccc5c(c4)CCC5)sc3nc2c1,-0.89% (inactive)

# Reference: PubChem BioAssay (NCATS)
